Experimental data taken from the supplement of paper PMC6124720.
Counter-ions that a name gives are not always drawn.

System: Pseudogymnoascus destructans 20631-21
Experiment: growth activity index (DuctApe, 0 = no growth, 9 = maximal growth) (index 0-9); higher = more fungal growth (less inhibition), active = 0 or less; extreme values may be limits of the assay
Settings: temperature: 13 °C, YPD
[1] = concentration level (1-4, increasing; Biolog proprietary): 1
[2] = concentration level (1-4, increasing; Biolog proprietary): 2
[3] = concentration level (1-4, increasing; Biolog proprietary): 3
[4] = concentration level (1-4, increasing; Biolog proprietary): 4

Measured: growth activity index
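Note: biolog Phenotype Microarray plates PM21–25, OD595 followed daily over 11 days, growth curves converted to index, mean of two independent experiments.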

OCC1OC(O)CC(O)C1O [2-Deoxy-D-glucose] (Biolog plate: PM23)
inactive: [1] 4.67 | [2] 5 | [3] 5 | [4] 4.33

O=S(O)(O)=S [Sodium Thiosulfate] (Biolog plate: PM23)
inactive: [1] 5 | [2] 4.33 | [3] 1.67
active: [4] 0

O=C(O)CCC(=O)O [Succinic acid] (Biolog plate: PM25)
inactive: [1] 3.33 | [2] 3.33 | [3] 3.67 | [4] 3

Nc1[nH]c(=O)ncc1F [5-Fluorocytosine] (Biolog plate: PM25)
inactive: [1] 5 | [2] 4 | [3] 4.33 | [4] 4

O=c1[nH]cc(F)c(=O)[nH]1 [5-Fluorouracil] (Biolog plate: PM25)
inactive: [1] 4.67 | [2] 5 | [3] 5.33 | [4] 6

C[C@H]1c2cccc(O)c2C(=O)C2=C(O)[C@]3(O)C(=O)C(C(N)=O)=C(O)[C@@H](N(C)C)[C@@H]3[C@@H](O)[C@@H]21 [Doxycycline] (Biolog plate: PM23)
inactive: [1] 4.67 | [2] 5 | [3] 5.33 | [4] 6

CCCCCCCC(=O)[O-].[Na+] [Sodium Caprylate] (Biolog plate: PM23)
inactive: [1] 1 | [2] 3.33 | [3] 4 | [4] 4

N=C(N)N [Guanidine hydrochloride] (Biolog plate: PM21)
inactive: [1] 5.25 | [2] 5 | [3] 0.5 | [4] 0.25

O.O.O.O.O.O.[Cl-].[Cl-].[Mg+2] [Magnesium chloride] (Biolog plate: PM21)
inactive: [1] 4 | [2] 4 | [3] 4 | [4] 2.25

O=C(O)CN(CCOCCOCCN(CC(=O)O)CC(=O)O)CC(=O)O (Biolog plate: PM24)
inactive: [1] 4.33 | [2] 4.33 | [3] 4 | [4] 4

Clc1ccc(COC(Cn2ccnc2)c2ccc(Cl)cc2Cl)c(Cl)c1 (stereo not drawn) [Miconazole Nitrate] (Biolog plate: PM24)
inactive: [1] 4.67 | [2] 0.333 | [3] 0.333
active: [4] 0

NC(N)=S [Thiourea] (Biolog plate: PM21)
inactive: [1] 2
active: [2] 0 | [3] 0 | [4] 0

CSc1ccc2c(c1)N(CCC1CCCCN1C)c1ccccc1S2 (stereo not drawn) [Thioridazine] (Biolog plate: PM24)
active: [3] 0
inactive: [1] 3.33 | [2] 1.33 | [4] 1.33

NO [Hydroxylamine] (Biolog plate: PM23)
active: [4] 0
inactive: [1] 4 | [2] 4 | [3] 2.67

CO/N=C(\C(=O)N[C@@H]1C(=O)N2C(C(=O)O)=C(CSc3nc(=O)c(O)nn3C)CS[C@H]12)c1csc(N)n1 [Ceftriaxone] (Biolog plate: PM22)
active: [2] 0 | [3] 0 | [4] 0
inactive: [1] 2

[Cl][Mn][Cl] [Manganese chloride] (Biolog plate: PM21)
inactive: [1] 4 | [2] 5.25 | [3] 4.5 | [4] 4.5

CN(C)[C@@H]1C(O)=C(C(N)=O)C(=O)[C@@]2(O)C(O)=C3C(=O)c4c(O)ccc(Cl)c4[C@@](C)(O)[C@H]3C[C@@H]12 [Chlortetracycline] (Biolog plate: PM24)
inactive: [1] 5.67 | [2] 4.33 | [3] 6 | [4] 7

[Cl][Co][Cl] [Cobalt (II) chloride] (Biolog plate: PM23)
inactive: [1] 3.33 | [2] 4 | [3] 4.33 | [4] 1

O=C([O-])CC(O)(CC(=O)[O-])C(=O)[O-].[Na+].[Na+].[Na+] [Citric acid Trisodium Salt] (Biolog plate: PM25)
inactive: [1] 4 | [2] 4.67 | [3] 4 | [4] 5.67

CN(C)CCCN1c2ccccc2Sc2ccc(Cl)cc21 [Chlorpromazine] (Biolog plate: PM23)
active: [2] 0 | [3] 0
inactive: [1] 5 | [4] 2

[Cl-].[Cl-].[Zn+2] [Zinc chloride] (Biolog plate: PM21)
inactive: [1] 5.75 | [2] 6.75 | [3] 7 | [4] 6.25

NC[C@H]1O[C@H](O[C@H]2[C@H](O)[C@@H](O[C@H]3O[C@H](CO)[C@@H](O)[C@H](N)[C@H]3O)[C@H](N)C[C@@H]2N)[C@H](N)C[C@@H]1O [Tobramycin] (Biolog plate: PM25)
inactive: [1] 5 | [2] 5 | [3] 5 | [4] 1
